This passage reports z-score and composite z-score results from PubChem BioAssay.

The source made the active and inactive calls.

A short description of test [1]: E. coli DRC41 culture turbidity changes, primary screen, E. coli filamentation inducer project, strain DRC41, OD650, 48 h (AID 1152).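 Note: E. coli MC1000 strain DRC41 lacking acrAB efflux pump and sulA.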 As to conditions: E. coli DRC41 (acrAB sulA), higher = more signal, called active from +8 up or from −8 down.
The nature of test [2]: small-molecule binders of probe aLefty1, primary screen, biochemical, small-molecule microarray, 635/667 nm fluorescence (AID 1153).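 Note: score merges spot fluorescence with signal-to-noise ratio from the scanned slide images.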 The settings on record: higher = more signal.
The nature of test [3]: PSAC antagonists in infected red cells, primary screen, cell-based, P. falciparum Indochina, OD700, 1 h (AID 1154). As to conditions: P. falciparum Indochina infected RBC osmotic lysis, higher = more signal, called active from +8 up or from −8 down.
Test [4] can be described thus: PSAC antagonists in infected red cells, primary screen, cell-based, P. falciparum Indochina, OD700, 2 h (AID 1155).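 Note: lysis reports solute entry through the parasite surface anion channel PSAC; channel blockers reduce lysis of infected cells.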 As to conditions: P. falciparum Indochina infected erythrocytes, osmotic lysis OD700; higher = more signal, called active from +8 up or from −8 down.
Test [5] is described as follows: osmotic lysis modulators in infected erythrocytes, primary screen, PSAC antagonist project, cell-based, P. falciparum Indochina, OD700, 3 h (AID 1156). The settings on record: higher = more signal, called active from +8 up or from −8 down.
Test [6] is described as follows: PSAC antagonists in infected red cells, primary screen, cell-based, P. falciparum Indochina, OD700, 18 h (AID 1157). The settings on record: P. falciparum Indochina infected erythrocytes, osmotic lysis OD700, 18 h; higher = more signal, called active from +8 up or from −8 down.
Test [7] can be described thus: modulators of S6 phosphorylation in cells, primary screen, cell-based, A549, cytoblot, luminescence, serum-stimulated (AID 1158).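 Note: serum-stimulated A549 lung adenocarcinoma cells; signal is phosphorylated S6 detected by cytoblot immunostaining with HRP secondary.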 As to conditions: A549 phospho-S6 cytoblot, 5 h, higher = more signal.
Test [8] concerns the target NADPH oxidase 2 (Homo sapiens) (UniProt P04839). Kind of test: NOX2-dependent H2O2 signal modulators, primary screen, NOX inhibitor project, cell-based, HEK293-NOX2, PMA-stimulated, Amplex Red fluorescence (AID 1159). Note: test concentration not given here. The settings on record: 45 min, higher = more signal, called active from +8 up or from −8 down.
The target of test [9] is NADPH oxidase 4 (Homo sapiens) (UniProt Q9NPH5). The experiment in a line: NOX4-dependent H2O2 signal modulators, primary screen, NOX inhibitor project, cell-based, HEK293-NOX4, tetracycline-induced, Amplex Red fluorescence (AID 1160). The settings on record: 45 min, higher = more signal, called active from +8 up or from −8 down.
NADPH oxidase 4 (Homo sapiens), sequence (Q9NPH5 whole entry, looked up): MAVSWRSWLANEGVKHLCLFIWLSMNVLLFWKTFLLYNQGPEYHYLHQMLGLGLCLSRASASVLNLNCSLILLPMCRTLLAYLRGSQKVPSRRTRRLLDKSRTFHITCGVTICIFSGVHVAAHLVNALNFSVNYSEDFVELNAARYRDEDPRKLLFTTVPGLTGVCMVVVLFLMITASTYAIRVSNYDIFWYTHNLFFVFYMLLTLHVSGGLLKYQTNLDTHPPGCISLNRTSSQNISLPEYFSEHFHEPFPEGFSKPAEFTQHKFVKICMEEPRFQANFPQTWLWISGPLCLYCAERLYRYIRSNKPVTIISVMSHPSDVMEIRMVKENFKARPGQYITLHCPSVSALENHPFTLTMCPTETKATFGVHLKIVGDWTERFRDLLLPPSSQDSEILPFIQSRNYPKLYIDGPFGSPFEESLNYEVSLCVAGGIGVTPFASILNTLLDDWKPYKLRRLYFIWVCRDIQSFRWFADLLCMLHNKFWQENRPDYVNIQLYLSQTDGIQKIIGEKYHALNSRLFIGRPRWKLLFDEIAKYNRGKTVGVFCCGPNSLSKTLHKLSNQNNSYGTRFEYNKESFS
Test [10] has as its target NADPH oxidase 5 (Homo sapiens) (UniProt Q96PH1). The experiment in a line: NOX5-dependent H2O2 signal modulators, primary screen, NOX inhibitor project, cell-based, HEK293-NOX5, Amplex Red fluorescence (AID 1161). As to conditions: HEK293-NOX5, ionomycin, 45 min, higher = more signal.
Test [11] in a line: A549 cell viability effects, profiling panel, calcein-AM fluorescence, 48 h, basal (AID 1162). Note: test concentration not given here. The settings on record: higher = more signal.
The nature of test [12]: adipocyte viability effects, profiling panel, cell-based, 3T3-L1 adipocytes, calcein-AM fluorescence, 48 h, basal (AID 1163). Note: test concentration not given here. The settings on record: 3T3-L1 adipocytes viability, higher = more signal.
Test [13] in a line: HepG2 cell viability effects, profiling panel, calcein-AM fluorescence, 48 h, basal (AID 1164). Note: test concentration not given here. As to conditions: higher = more signal.
Test [14] in a line: MM1S cell viability effects, profiling panel, calcein-AM fluorescence, 48 h, basal (AID 1165).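 Note: viability of MM1S multiple myeloma cells under basal unstimulated conditions; test concentration not given here.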 As to conditions: higher = more signal.
Test [15] is described as follows: basal RPMI8226 viability, no added stimulus, profiling panel, cell-based, calcein-AM fluorescence, 48 h, PK04 Diversity Set (AID 1166).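 Note: cells grown under basal conditions without added stimulus; test concentration not given here.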 The settings on record: RPMI8226 myeloma viability, higher = more signal.
A short description of test [16]: basal HepG2 mitochondrial membrane potential changes, profiling panel, cell-based, JC-1 fluorescence, 24 h, 100 nL compound (AID 1167). Note: test concentration not given here. As to conditions: higher = more signal.
Test [17] in a line: basal 3T3-L1 adipocyte mitochondrial potential changes, profiling panel, cell-based, JC-1 fluorescence, 3T3-L1 adipocytes, 24 h, 100 nL compound (AID 1168). Note: test concentration not given here. The settings on record: JC-1 mitochondrial fluorescence, higher = more signal, called active from +8 up or from −8 down.
Test [18] in a line: basal RPMI8226 mitochondrial membrane potential changes, profiling panel, cell-based, JC-1 fluorescence, 24 h, 100 nL compound (AID 1169). Note: test concentration not given here. As to conditions: RPMI8226 myeloma, JC-1 mitochondrial potential fluorescence, higher = more signal.
Test [19] in a line: basal MM1S mitochondrial membrane potential changes, profiling panel, cell-based, JC-1 fluorescence, 24 h, 100 nL compound (AID 1170). Note: test concentration not given here. As to conditions: higher = more signal.
Test [20] can be described thus: A549 lung cancer cell viability effects, profiling panel, resazurin fluorescence, 24 h, PK04 Diversity Set (AID 1171). Note: test concentration not given here. The settings on record: higher = more signal, called active from +8 up or from −8 down. On the technique in general: Resazurin is reduced to fluorescent resorufin, in cell work by metabolically active cells.

NADPH oxidase 5 (Homo sapiens), sequence (Q96PH1 whole entry, looked up): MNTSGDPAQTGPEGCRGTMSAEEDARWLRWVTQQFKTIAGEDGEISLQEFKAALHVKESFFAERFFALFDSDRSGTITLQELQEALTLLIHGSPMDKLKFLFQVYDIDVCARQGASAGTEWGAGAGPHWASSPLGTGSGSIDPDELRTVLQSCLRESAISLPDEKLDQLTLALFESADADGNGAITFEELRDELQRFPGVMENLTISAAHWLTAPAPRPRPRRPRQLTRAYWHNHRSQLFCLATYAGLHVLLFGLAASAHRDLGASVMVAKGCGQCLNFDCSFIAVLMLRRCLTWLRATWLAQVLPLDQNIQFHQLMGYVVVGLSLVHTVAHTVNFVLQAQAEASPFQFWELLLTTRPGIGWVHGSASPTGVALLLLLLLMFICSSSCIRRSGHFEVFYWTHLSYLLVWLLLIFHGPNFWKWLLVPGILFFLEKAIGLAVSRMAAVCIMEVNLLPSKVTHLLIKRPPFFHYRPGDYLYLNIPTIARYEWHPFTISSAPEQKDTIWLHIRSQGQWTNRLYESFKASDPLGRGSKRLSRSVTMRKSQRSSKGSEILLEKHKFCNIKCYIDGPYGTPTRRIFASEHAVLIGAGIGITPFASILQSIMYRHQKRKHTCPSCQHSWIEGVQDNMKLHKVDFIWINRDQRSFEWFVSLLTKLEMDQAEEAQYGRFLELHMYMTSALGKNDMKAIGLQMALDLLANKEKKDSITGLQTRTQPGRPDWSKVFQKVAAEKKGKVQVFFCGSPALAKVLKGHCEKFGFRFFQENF
NADPH oxidase 2 (Homo sapiens), sequence (P04839 whole entry, looked up): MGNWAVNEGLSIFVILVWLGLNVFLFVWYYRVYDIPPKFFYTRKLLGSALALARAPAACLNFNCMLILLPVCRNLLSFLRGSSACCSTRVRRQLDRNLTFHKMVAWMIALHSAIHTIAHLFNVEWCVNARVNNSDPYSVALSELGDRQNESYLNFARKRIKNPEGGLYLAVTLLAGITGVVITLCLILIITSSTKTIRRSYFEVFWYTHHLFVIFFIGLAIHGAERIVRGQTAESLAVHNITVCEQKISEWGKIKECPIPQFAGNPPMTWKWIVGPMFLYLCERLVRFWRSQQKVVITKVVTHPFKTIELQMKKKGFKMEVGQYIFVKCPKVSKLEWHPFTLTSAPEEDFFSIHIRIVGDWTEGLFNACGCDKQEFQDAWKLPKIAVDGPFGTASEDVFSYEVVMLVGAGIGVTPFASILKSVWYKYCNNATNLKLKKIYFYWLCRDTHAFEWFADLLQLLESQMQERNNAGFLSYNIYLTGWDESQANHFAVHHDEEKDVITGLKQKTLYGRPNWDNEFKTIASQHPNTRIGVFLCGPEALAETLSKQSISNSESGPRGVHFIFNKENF

In the case of `CN1C(=O)C2C=CC(C(O)C3=C[C@H]4C[C@@H](C3)C4(C)C)N(Nc3ccc([N+](=O)[O-])cc3[N+](=O)[O-])C2C1=O` (stereo not given in full), the z-score in test [1] is -0.794 (inactive); in test [3], 3.59 (inactive); in test [4], 1.27 (inactive); in [5], 1.06 (inactive); in test [6], 1.05 (inactive); in test [7], -0.456. In addition, the z-score in test [8] is 0.0656 (inactive); in test [9], -0.0391 (inactive); in test [10] it was -1.2; in test [11], 0.895; in test [12] it was -0.535; in test [13] it was 0.436. Moreover, the z-score in [14] was 0.017; in [15], -0.481; in test [16] it was -0.661; in test [17] it was -1.35 (inactive); in [18], -0.46; in [19] it was -1.1. Also, the z-score in test [20] was -0.227 (inactive). The compound further returned a composite z-score in test [2] of 0.271.
As for `COCCOC(=O)N1C(=O)[C@@]2(c3cc(C#Cc4ccc(OC)cc4)ccc31)[C@H](c1ccc(O)cc1)N1[C@H](c3ccccc3)[C@H](c3ccccc3)OC(=O)[C@H]1[C@@H]2C(=O)N1CCN(c2ncccn2)CC1`, the z-score in test [1] was 0.714 (inactive); in [3], 1.45 (inactive); in test [4], 0.876 (inactive); in test [5], -0.969 (inactive); in test [6] it was 0.59 (inactive); in [7], -0.63. Also, the z-score in test [8] was 1.87 (inactive); in test [9], -1.34 (inactive); in [10], -0.0267; in [11], -0.514; in test [12], 0.546; in test [13], -0.0225. Further, the z-score is -0.305 in test [14]; -1.12 in test [15]; -0.445 in [16]; 2.33 (inactive) in test [17]; -0.525 in [18]; -0.339 in test [19]. The z-score in test [20] was 0.484 (inactive). The same compound came in with a composite z-score in [2] of -0.0601.
Take `COCCOC(=O)N1C(=O)[C@@]2(c3cc(C#CCCO)ccc31)[C@H](c1ccc(O)cc1)N1[C@H](c3ccccc3)[C@H](c3ccccc3)OC(=O)[C@H]1[C@@H]2C(=O)N1CCCCCCC1`: the z-score was -0.275 (inactive) in test [1]; 0.139 (inactive) in test [3]; -0.178 (inactive) in [4]; -0.599 (inactive) in test [5]; 0.0501 (inactive) in [6]; -0.451 in [7]. Besides, the z-score is 1.17 (inactive) in [8]; 0.131 (inactive) in test [9]; 1.38 in [10]; -0.0601 in test [11]; 0.943 in test [12]; 1.18 in test [13]. The z-score in test [14] was 0.632; in test [15], -1.22; in test [16], -0.701; in [17] it was -0.838 (inactive); in [18], 0.242; in [19], 0.271. In test [20], the z-score was -0.44 (inactive). The same compound had a composite z-score in test [2] of 1.6.
As to `C=CCC(OC(C)=O)[C@@H]1[C@@H](N(Cc2cc3ccccc3o2)C(=O)c2cccc3ccccc23)c2cc(OCCCO)ccc2N1C(=O)Cc1ccc(OC)cc1` (stereo not given in full), the z-score in [1] was -0.901 (inactive); in [3], 1.7 (inactive); in test [4], 0.923 (inactive); in test [5] it was 1.66 (inactive); in [6], 0.629 (inactive); in [7], 0.907. The z-score in test [8] was -1.79 (inactive); in test [9], -0.428 (inactive); in test [10] it was -1.57; in [11], 0.323; in [12], 1.28; in [13], 0.222. Moreover, the z-score was 0.381 in test [14]; -1.05 in test [15]; 2.46 in [16]; -0.0309 (inactive) in [17]; 0.181 in test [18]; 0.177 in test [19]. The z-score in [20] was -1.38 (inactive). This compound also gave a composite z-score in test [2] of -0.195.
Take `C=CCN1Cc2ccccc2C[C@]2(N=C(c3ccc(OCCCO)cc3)O[C@@H]2c2ccccc2)C1=O`: the z-score was 1.35 (inactive) in [1]; 24.3 (active) in test [3]; 12.6 (active) in test [4]; -0.0845 (inactive) in test [5]; 1.93 (inactive) in test [6]; 1.95 in test [7]. Besides, the z-score in [8] is -2.9 (inactive); in [9], 0.272 (inactive); in test [10] it was -2.7; in test [11] it was -0.584; in [12], 0.975; in test [13], -0.676. Further, the z-score is -3.58 in test [14]; -3.71 in [15]; 0.96 in [16]; 0.101 (inactive) in test [17]; -1.16 in [18]; -0.762 in test [19]. Moreover, in [20], the z-score was -2.13 (inactive). In addition, the composite z-score in [2] amounted to 0.32.
Turning to `COCCOC(=O)N1C(=O)[C@@]2(c3ccccc31)[C@H](c1ccc(O)cc1)N1[C@H](c3ccccc3)[C@H](c3ccccc3)OC(=O)[C@H]1[C@@H]2C(N)=O`, the z-score in test [1] was 0.0672 (inactive); in test [3], 2 (inactive); in test [4] it was 1.18 (inactive); in [5], 1.34 (inactive); in test [6] it was 0.44 (inactive); in test [7], -0.0639. For the same compound, the z-score in test [8] was -0.198 (inactive); in [9], -0.747 (inactive); in test [10], -0.0275; in test [11], 0.357; in test [12], 0.502; in [13], 1.75. Also, the z-score is 0.936 in [14]; 0.395 in test [15]; -0.815 in [16]; 0.76 (inactive) in [17]; 0.296 in [18]; -0.971 in test [19]. Besides, the z-score in test [20] is -0.83 (inactive). The composite z-score in test [2] is -0.379.
Regarding `C[C@H]1C2[C@H](Cc3ccccc3)NC(=O)[C@]23C(=O)N[C@H](Cc2ccccc2)C(=O)N[C@H](Cc2ccccc2)C(=O)NC/C=C/CCC/C=C/C3[C@@H]2O[C@]12C` (stereo not given in full), the z-score in test [1] was 0.655 (inactive); in test [3], 1.75 (inactive); in test [4], 0.452 (inactive); in test [5] it was 0.601 (inactive); in [6], 0.794 (inactive); in test [7], 0.282. Also, the z-score in [8] is 0.563 (inactive); in test [9], -0.312 (inactive); in test [10] it was 0.875; in test [11] it was 0.144; in test [12] it was 1.58; in test [13] it was -0.385. Moreover, the z-score in [14] is -1.01; in [15] it was -3.48; in [16] it was 1.71; in test [17], -0.77 (inactive); in test [18] it was -0.469; in test [19], -1.08. Moreover, the z-score in test [20] is -1.5 (inactive). In addition, the composite z-score in test [2] was -0.19.
As for `C=CCNC(=O)[C@@H]1[C@H]2C(=O)O[C@H](c3ccccc3)[C@H](c3ccccc3)N2[C@H](c2ccccc2OCCO)[C@@]12C(=O)N(C(=O)OCCOC)c1ccc(C#CCC(C(=O)OC)C(=O)OC)cc12`, the z-score in test [1] is 0.0535 (inactive); in [3] it was 1.78 (inactive); in test [4], 0.931 (inactive); in [5], 0.222 (inactive); in test [6] it was 0.506 (inactive); in test [7], 0.273. For the same compound, the z-score was 0.793 (inactive) in [8]; 0.966 (inactive) in test [9]; 1.07 in test [10]; 0.136 in test [11]; -0.609 in [12]; -0.592 in test [13]. Besides, the z-score in [14] is -0.794; in [15], -1.57; in test [16] it was 0.408; in [17] it was 0.618 (inactive); in test [18], -0.802; in test [19], -1.35. Also, in [20], the z-score was 1.31 (inactive). The same compound had a composite z-score in [2] of 1.51.
